Pf growth 48h = inhibits P. falciparum growth in the first generation, 48 h; P. falciparum luciferase growth in erythrocytes, 48 h; Potency, µM (top dose mostly 28.7 µM), for inactives: at the top dose activity change, negative = inhibition, hits mostly inhibitors; hit rate 5.9% among 310,000; AID 504832; further: potency means the concentration at half of the fitted maximal effect; on the % scale 0 is the no-effect control and ±100 the full control effect
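In quantitative HTS format, infected erythrocytes bearing luciferase-reporter parasites were treated for a single generation at 37 C. Luminescence after adding detection reagent served as the growth measure.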
Pf growth 96h = P. falciparum growth inhibition at 96 hours; P. falciparum luciferase reporter growth, 96 h; Potency, µM (doses to about 28.7 µM), inactives show at the top dose activity change, negative = inhibition, hits mostly inhibitors; hit rate 6.9% among 320,000; AID 504834; further: potency means the concentration at half of the fitted maximal effect; on the % scale 0 is the no-effect control and ±100 the full control effect
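Delayed-death screen, second-generation endpoint: infected erythrocytes, 2% hematocrit, 0.05% parasitemia final; 96 hours at 37 C, 5% CO2; luciferase detection reagent; luminescence decrease equals reduced growth.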
LASV entry inh = blocks Lassa virus binding to or entry into cells; Lassa virus pseudotype entry inhibition, cell reporter; Potency, µM (series often up to 37.9 µM), without a hit: at the highest dose activity change, negative = inhibition, actives largely listed as inhibitors; hit rate 1.2% among 300,000; AID 540256; calls by dose curve; tested in HEK293 cells; further: potency means the concentration at half of the fitted maximal effect; on the % scale 0 is the no-effect control and ±100 the full control effect; nearly all actives have a fitted effect of over 50% in size
Cycloheximide cs = counter-screen hit for Shiga toxin inhibitors, cycloheximide; cell reporter, cycloheximide protein synthesis inhibition counterscreen; max response, %; hit rate 12% among 300,000; in the data active means max response mostly above about 13%, no sharp cut-off; inactive means mostly below about 14%; further: read at 38.3 µM for the half of the compounds with a filed dose; 0% is about no effect
Marburg entry inh = blocks Marburg virus binding to or entry into cells | Potency, µM (top dose mostly 37.8 µM), for inactives: top-dose activity change, negative = inhibition, usual class: inhibitors | hit rate 1.8% among 300,000 | Marburg virus pseudotyped entry inhibition, cell reporter | AID 540276; calls by dose curve; tested in HEK293 cells; further: potency means the concentration at half of the fitted maximal effect; on the % scale 0 is the no-effect control and ±100 the full control effect
Shiga toxin inh = blocks Shiga toxin action in Vero cells; hit rate 9.2% among 290,000; inhibition, % at 38.7 µM; AID 2315; Vero cells, Shiga toxin protein synthesis inhibition reporter; in the data active means inhibition mostly above about 28%, no sharp cut-off; inactive means mostly below about 43%; further: 0% is about no effect
* marks the source's active call; other numbers are inactive results; [ ] = dose if it differs, or a comment. Hits are enriched below; roughly 19% of the tested compounds scored in any of these assays. Unless noted, the call rests on the fitted dose curve; in most records, active means well fitted inhibition curve with a large enough effect; inconclusive means small, poorly fitted or top-dose-only effect, or another doubt; inactive means no such curve, though single readings can be large or run the other way.

How did CCCCn1c(=O)[nH]c(=O)c2c1nc(-c1cc3c(cc1Br)OCO3)n2C do in these assays?
Pf growth 48h: inconclusive; Pf growth 96h: inconclusive; LASV entry inh: inconclusive; Cycloheximide cs: 11; Marburg entry inh: 2%[46.1 µM]; Shiga toxin inh: -5

What do the screens show for `COC(=O)Cc1ccc(NC(=O)c2ccc(Br)o2)cc1`?
Pf growth 48h: 99%; Pf growth 96h: 0%; LASV entry inh: -1%; Cycloheximide cs: 35*; Marburg entry inh: -10%; Shiga toxin inh: 71*

Results for FC(F)(F)c1ccc2c(c1)ncn2C1CCN(Cc2nnnn2C2CCCCC2)CC1 ?
Pf growth 48h: 4.1µM*; Pf growth 96h: -1%; LASV entry inh: 10%; Cycloheximide cs: -3; Marburg entry inh: inconclusive; Shiga toxin inh: -6

How did COc1cc([N+](=O)[O-])ccc1NC(=O)CN1CCc2cc(OC)c(OC)cc2C1 do in these assays?
Pf growth 48h: inconclusive; Pf growth 96h: inconclusive; LASV entry inh: inconclusive; Cycloheximide cs: 1; Marburg entry inh: 4%; Shiga toxin inh: 3

How did CC(C)CCN(C(=O)c1ccccn1)c1c(N)n(Cc2ccccc2)c(=O)[nH]c1=O do in these assays?
LASV entry inh: 2%[46.1 µM]; Marburg entry inh: 0%[46.1 µM]

Results for CCCCC(=O)/C=C/n1c2c(oc1=S)CCCC2 ?
Marburg entry inh: 18µM*

Results for C#CCOc1ccccc1C(N)=O ?
Pf growth 48h: 10%; Pf growth 96h: 27%; LASV entry inh: 12%; Cycloheximide cs: 0; Marburg entry inh: 0%; Shiga toxin inh: 15

What do the screens show for `Fc1cccc(CSc2ccc(-c3cccs3)nn2)c1`?
LASV entry inh: 0%[46.1 µM]

What do the screens show for `CC(C)N1CCc2c(sc(NC(=O)c3ccc(C(=O)c4ccccc4)cc3)c2C(N)=O)C1`?
Pf growth 48h: 13µM*; Pf growth 96h: inconclusive; LASV entry inh: inconclusive; Cycloheximide cs: 5; Marburg entry inh: inconclusive; Shiga toxin inh: -5

Results for COc1ccc(CCNC(=O)CCc2c(C)nc3nc(C)nn3c2C)cc1OC ?
LASV entry inh: 12%[46.1 µM]; Marburg entry inh: 3%[46.1 µM]

Results for O=C1NCCc2c1[nH]c1ccc([N+](=O)[O-])cc21 ?
Pf growth 48h: 8%; Pf growth 96h: 1%; Cycloheximide cs: -2; Marburg entry inh: 13%[46.1 µM]; Shiga toxin inh: -8

Results for Cn1c(=O)c2ncn(CC(=O)Nc3ccc(N4CCOCC4)cc3)c2n(C)c1=O ?
Pf growth 48h: 14%; LASV entry inh: -1%; Cycloheximide cs: -2; Marburg entry inh: -12%; Shiga toxin inh: -6

Results for O=C(O)Cc1csc(Nc2cccc(Cl)c2)n1 ?
Pf growth 48h: 37%; Pf growth 96h: 13µM*; LASV entry inh: inconclusive; Cycloheximide cs: 16*; Marburg entry inh: inconclusive; Shiga toxin inh: 47

What do the screens show for `CC1CC1C(=O)Nc1cc(C(F)(F)F)ccc1N1CCOCC1` (stereo not given)?
Pf growth 48h: inconclusive; Pf growth 96h: -14%; Cycloheximide cs: -2; Shiga toxin inh: -12

Results for Cc1cccc(NC(=O)COc2coc(CN3CCN(c4ccccc4)CC3)cc2=O)c1C ?
Pf growth 48h: 9.3µM*; Pf growth 96h: inconclusive; LASV entry inh: inconclusive; Marburg entry inh: -23%

How did CCOc1cc(/C=N/NC(=O)COc2ccc(C)cc2)ccc1OC(=O)c1cccs1 do in these assays?
Pf growth 48h: 8%; Pf growth 96h: 15%; LASV entry inh: inconclusive; Cycloheximide cs: -3; Marburg entry inh: 16%; Shiga toxin inh: 1

Results for CNc1nc(C(=O)O)nc(N2CCOCC2)n1 ?
Pf growth 48h: 23%; Pf growth 96h: inconclusive; LASV entry inh: -2%; Cycloheximide cs: -3; Marburg entry inh: 0%; Shiga toxin inh: -3

What do the screens show for `CCC(C)NC(=O)c1cc2c(=O)n3ccccc3nc2s1` (stereo not given)?
Pf growth 48h: 40%; Pf growth 96h: inconclusive; Cycloheximide cs: 35*; Marburg entry inh: -1%; Shiga toxin inh: 32*

How did NNC(=O)c1cc(-c2cccs2)nc2ccccc12 do in these assays?
Pf growth 48h: inconclusive; Pf growth 96h: -19%; Cycloheximide cs: 1; Shiga toxin inh: -6
